Y pestis TopoI – blocks Yersinia pestis topoisomerase I activity; 360,000 tested, 0.064% active; activity, % at 10 µM; AID 504884; Y. pestis Topo-I cleavage product accumulation, plate reader; in the data active = activity above about 50%, passing the limit was not always enough
VHR inh abs – blocks human VHR1 dual specificity phosphatase; P51452; recombinant VHR phosphatase, pNPP absorbance; inhibition, % at 13.3 µM; 290,000 tested, 0.52% active; AID 1654; in the data active = inhibition above about 50%
Target sequence (P51452 whole entry, looked up): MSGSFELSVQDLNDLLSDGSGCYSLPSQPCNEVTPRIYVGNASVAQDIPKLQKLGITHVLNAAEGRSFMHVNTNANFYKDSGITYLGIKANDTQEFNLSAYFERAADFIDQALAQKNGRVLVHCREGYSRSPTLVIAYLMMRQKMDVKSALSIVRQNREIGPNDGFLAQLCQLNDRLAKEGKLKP
BioA inh – inhibitors of Mycobacterium tuberculosis BioA enzyme; purified M. tuberculosis BioA enzyme, plate reader; inhibition, % at 9.99 µM; 360,000 tested, 0.096% active; in the data active = inhibition above about 40%
BH1578 lux ind – induces V. cholerae light production without autoinducers. V. cholerae BH1578 lux reporter, luminescence, 6 h. activation, % at 18.7 µM. 350,000 tested, 0.16% active. AID 588436; in the data active = activation mostly above about 9.7%, no sharp cut-off
TcdB GH inh – blocks C. difficile toxin B glycohydrolase activity; AID 652162; inhibition, % at 9.99 µM; TcdB glycohydrolase enzymatic assay, plate reader; 350,000 tested, 0.24% active; P18177; in the data active = inhibition above about 10%
Each line names hits and unclear results; the compound was inactive in the other large screens. Most compounds without a hit are left out; they make up all but 0.73% or so of the library.

ON=C1c2ccccc2-c2ccc(O)cc21	TcdB GH inh 15 (no result: VHR inh abs, BioA inh)
COc1ccc(CN(C)C[C@@H]2OCCCC[C@@H](C)Oc3ccc(NC(=O)CCCN(C)C)cc3C(=O)N([C@@H](C)CO)C[C@@H]2C)cc1	none (no result: Y pestis TopoI, VHR inh abs, BioA inh, BH1578 lux ind)
Cc1ccc(S(=O)(=O)N2CCOCC2)cc1C(=O)NCCCN1CCCC1=O	TcdB GH inh 10.6 (no result: VHR inh abs)
CCOc1ccccc1N(C)C(=O)c1cn(CC)c(=O)c2cc(OC)c(OC)cc12	none
COC(=O)c1ccccc1NC(=O)C(=O)NCc1ccncc1	VHR inh abs 56.3 (no result: BioA inh)
COc1cccc(NC(=O)N(C)C[C@@H]2OCc3ccccc3-c3c(n(C)c4ccccc34)C(=O)N([C@@H](C)CO)C[C@@H]2C)c1	none (no result: Y pestis TopoI, VHR inh abs, BH1578 lux ind)
COCCCN1C(=O)[C@@]2(Cc3ccccc31)c1ccccc1C(=O)N(Cc1ccccc1)[C@H]2c1ccc(CO)cc1	none (no result: Y pestis TopoI, VHR inh abs, BH1578 lux ind)
Cc1ccc(NC(=O)c2nc[nH]c2C(=O)NCCN(CCNC(=O)c2[nH]cnc2C(=O)Nc2ccc(C)cc2)CCNC(=O)c2[nH]cnc2C(=O)Nc2ccc(C)cc2)cc1	none (no result: VHR inh abs)
Cc1noc(C)c1C(=O)Nc1cccc2ncccc12	VHR inh abs 53.3
CO[C@H]1CN(C)C(=O)c2cc(NS(C)(=O)=O)ccc2OC[C@H](C)N(CC2CC2)C[C@H]1C	none (no result: Y pestis TopoI, VHR inh abs, BH1578 lux ind)
O=C(CCSCc1ccc(Cl)cc1)NCCC1=CCCCC1	Y pestis TopoI 65 (no result: BioA inh)
COc1ccc2nc3oc(C(=O)NCCCOC(C)C)cc3cc2c1	none
OC(Cn1c2ccccc2c2ccccc21)C[n+]1cccc2ccccc21 (stereo not drawn)	VHR inh abs 57 (no result: TcdB GH inh)
Cc1ccsc1C(=O)NCc1ccccc1Cl	VHR inh abs 58
O=C(NCc1nnc2c(C(F)(F)F)cc(Cl)cn12)c1cccnc1	TcdB GH inh 12
Cc1ccc(CSc2nc3c(c(N(C)C)n2)CCCC3)cc1	Y pestis TopoI 59 (no result: TcdB GH inh)
CC(=O)[C@]12O[C@@]3(COC[C@H](c4ccccc4)N3C1=O)[C@H]1C(=O)N(c3ccccc3)C(=O)[C@H]12	none (no result: Y pestis TopoI, VHR inh abs, BioA inh, BH1578 lux ind)
O=C(C[C@H]1C[C@@H]2c3cc(NC(=O)NC4CCCC4)ccc3O[C@@H]2[C@@H](CO)O1)NCc1ccc(Cl)cc1	none (no result: Y pestis TopoI, VHR inh abs, BH1578 lux ind)
O=C(Cc1cccnc1)N[C@H]1CC[C@H](CCn2cc(Cc3ccccc3)nn2)O[C@H]1CO	none (no result: Y pestis TopoI, VHR inh abs, BH1578 lux ind)
Cc1ccc(N/N=C/c2c(O)n(-c3ccccc3)c(=O)[nH]c2=O)cc1	TcdB GH inh 14
CCCC#Cc1ccc([C@@H]2[C@H]3CN(S(=O)(=O)Cc4ccccc4)CC(=O)N3[C@H]2CO)cc1	none (no result: Y pestis TopoI, VHR inh abs, BioA inh, BH1578 lux ind)
O=C(C[C@H]1C=C[C@@H](NC(=O)Nc2cc(F)ccc2F)[C@H](CO)O1)NCc1ccncn1	none (no result: Y pestis TopoI, VHR inh abs, BH1578 lux ind)
CCC(=O)N1CC2(CCN(Cc3ccc(Cl)cc3)CC2)c2c(n(C)c3cc(OC)ccc23)[C@H]1CO	none (no result: Y pestis TopoI, VHR inh abs, BioA inh, BH1578 lux ind)
COc1ccc(NC(=O)CN(C)C(=O)c2cccc(NS(=O)(=O)c3ccc(Br)cc3)c2)cc1	TcdB GH inh 16 (no result: VHR inh abs, BioA inh)
O=C(NN=Cc1cc(Br)c(O)c(Br)c1)c1ccccc1NS(=O)(=O)c1cccs1	TcdB GH inh 13.5 (no result: VHR inh abs)
CN(CC(=O)Nc1ccccc1-c1ccccc1)C1CCCCC1	Y pestis TopoI 58 (no result: TcdB GH inh)
CCOc1ccc(NC(=O)c2cccs2)c([N+](=O)[O-])c1	none (no result: TcdB GH inh)
C[C@H]1CN([C@@H](C)CO)C(=O)c2cc(NC(=O)Nc3cccc4ccccc34)ccc2O[C@@H]1CN(C)S(=O)(=O)c1cn(C)cn1	none (no result: Y pestis TopoI, VHR inh abs, BH1578 lux ind)
Cc1cc(C)c(NC(=O)Cn2ncc3ccccc32)c(C)c1	VHR inh abs 57.3
Nc1ccc2nc(-c3cccs3)[nH]c2c1	TcdB GH inh 13
Cc1ccc(Cn2nc(C)c(NC(=O)C3CC3)c2C)cc1	none (no result: TcdB GH inh)
C=CCOC(Cn1ccnc1)c1ccc(Cl)cc1Cl (stereo not drawn)	none (no result: VHR inh abs)
COCC(=O)N(C)C[C@@H]1Oc2ncc(C#C[C@H](C)O)cc2C(=O)N([C@@H](C)CO)C[C@H]1C	none (no result: Y pestis TopoI, VHR inh abs, BH1578 lux ind)
CCOc1ccc(/C=C/C(=O)Oc2ccccc2)cc1	VHR inh abs 52.0
COc1cc(/C=C2\C(=O)ON=C2c2ccccc2)cc(OC)c1OC	BH1578 lux ind active (no result: TcdB GH inh)
O=C(Nc1ccccc1Oc1cccnc1)C1CCCN(Cc2ccccc2O)C1 (stereo not drawn)	none
COc1cccc(N2CC(O)Cn3c2nc2c3c(=O)[nH]c(=O)n2C)c1 (stereo not drawn)	VHR inh abs 60
Cc1ccc(S(=O)(=O)Nc2cccc(C(=O)N3CCOCC3)c2)c(C)c1NS(C)(=O)=O	VHR inh abs 59 (no result: BioA inh)
CN(C(=O)COC(=O)CNC(=O)c1ccccc1Cl)c1ccccc1	TcdB GH inh 15 (no result: BioA inh)
Cn1ccnc1CN1CCN(C(=O)c2cc(COc3ccc(F)c(F)c3)on2)CC1	none
N#C[C@H]1[C@@H](c2ccccc2-c2cccc(F)c2)[C@@H](CO)N1C(=O)C1CC1	none (no result: Y pestis TopoI, VHR inh abs, BioA inh, BH1578 lux ind)
O=C1NC(=O)/C(=C/c2ccc(O)cc2)S1	TcdB GH inh 27.0 (no result: BioA inh)
CCCS(=O)(=O)NC(=O)C1(C)CCN(C(=O)c2ccco2)C1 (stereo not drawn)	TcdB GH inh 11.5 (no result: VHR inh abs)
CCN(CC)S(=O)(=O)c1cccc(C(=O)Nc2ccc3c(c2)OCO3)c1	none (no result: BioA inh)
Cc1cccc(C)c1OCc1cc(C(=O)N2CCN(Cc3nccn3C)CC2)no1	VHR inh abs 58
CS(=O)(=O)CCC(C(=O)Nc1ccc2c(c1)OCO2)N1Cc2ccccc2C1=O (stereo not drawn)	VHR inh abs 57
O=C(NC1CCN(Cc2ccccc2)CC1)c1ccc2c(c1)OCCCO2	Y pestis TopoI 70.2 (no result: BioA inh)
C[C@@H]1CN([C@@H](C)CO)C(=O)Cc2cc(NS(C)(=O)=O)ccc2O[C@H]1CN(C)C(=O)Nc1cccc2ccccc12	none (no result: Y pestis TopoI, VHR inh abs, BH1578 lux ind)
C[C@H](CO)N1C[C@H](C)[C@@H](CN(C)C(=O)Cc2ccccn2)Oc2ncc(C#CC3CCCCC3)cc2C1=O	none (no result: Y pestis TopoI, VHR inh abs, BH1578 lux ind)
Cc1ccc(S(=O)(=O)/N=c2\sccn2C)cc1	BH1578 lux ind 46.1 (no result: TcdB GH inh)
O=[N+]([O-])c1ccc(S(=O)(=O)Nc2nc(-c3ccccc3)cs2)cc1	TcdB GH inh 12.6
O=C(Nc1ccc(Cl)cc1)c1nc[nH]c1C(=O)NCCN(CCNC(=O)c1[nH]cnc1C(=O)Nc1ccc(Cl)cc1)CCNC(=O)c1[nH]cnc1C(=O)Nc1ccc(Cl)cc1	Y pestis TopoI 64 (no result: VHR inh abs, TcdB GH inh)
C#Cc1ccc(CN2CCCC(C(=O)Nc3ccccc3Oc3cccnc3)C2)cc1 (stereo not drawn)	VHR inh abs 55.6
CO[C@@H]1CN(C)C(=O)c2cc(NS(=O)(=O)c3cccc(C)c3)ccc2OC[C@@H](C)N(C(=O)Cc2cccnc2)C[C@H]1C	none (no result: Y pestis TopoI, VHR inh abs, BH1578 lux ind)
CC[C@H](C)[C@H]1CNC(=S)N1CC1CCN(CCC(C)(C)C)CC1	none (no result: VHR inh abs)
O=c1c(C=NCCCn2ccnc2)c(-c2ccccc2)[nH]n1-c1nc2ccccc2s1	none (no result: BioA inh, TcdB GH inh)
Cc1ccc(OCC(=O)Nc2ccc(S(=O)(=O)Nc3ccccn3)cc2)c(C)c1	VHR inh abs 55.6 (no result: TcdB GH inh)
COCCC1CCCCN1C(=O)c1cc(COc2cccc(C(C)=O)c2)on1 (stereo not drawn)	none
CN(CCCNC(=O)C1CCC(CNS(=O)(=O)c2ccccc2)CC1)Cc1ccccc1 (stereo not drawn)	VHR inh abs 56
COc1cccc(CNC(=O)C[C@H]2C=C[C@@H](NS(=O)(=O)c3ccccc3OC)[C@H](CO)O2)c1	none (no result: Y pestis TopoI, VHR inh abs, BH1578 lux ind)
Cc1ccc2cc(C#N)c(N3CCN(C(=O)c4cccs4)CC3)nc2c1	VHR inh abs 51.0

Screening results deposited in PubChem by several laboratories.
